# Test results from PubChem BioAssay.
# The source made the active and inactive calls.
# Key:
# [1] = test system: Plasmodium falciparum Sir2 (PF13_0152, Sir2A); experiment: Plasmodium falciparum Sir2A binding compounds – biochemical, small-molecule microarray, 635 nm fluorescence, primary screen (AID 1098); settings: fluorescence 635 nm, higher = more signal;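 further: score merges spot fluorescence intensity with its signal-to-noise ratio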
# [2] = probe aDKK1 binding to arrayed compounds – biochemical, biotinylated probe, 635/667 nm fluorescence, primary screen (AID 1099); settings: small-molecule microarray, higher = more signal;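 further: score merges 667nm spot fluorescence with signal to noise across triplicate slides; reference of the scale not given here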
# [3] = probe aCHRDL2 binding to arrayed compounds – biochemical, biotinylated probe, 635/667 nm fluorescence, primary screen (AID 1100); settings: small-molecule microarray, higher = more signal
# [4] = change in splice reporter luminescence, either direction, cell-based, HEK293, spliceosome inhibition project, primary screen (AID 1101); settings: HEK293 splicing luciferase reporter, 24 h, higher = more signal, called active from +8 up or from −8 down;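 further: HEK293 cells carrying a splicing-competent luciferase reporter gene; test concentration not given here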
# [5] = biological target: Fibroblast growth factor 10 (Homo sapiens) (UniProt O15520); experiment: compounds binding fibroblast growth factor 10 – biochemical, small-molecule microarray, 635 nm fluorescence, primary screen (AID 1102); settings: FGF10 binding, fluorescence 635 nm, higher = more signal
# Chain of Fibroblast growth factor 10 (Homo sapiens) (O15520 whole entry, looked up): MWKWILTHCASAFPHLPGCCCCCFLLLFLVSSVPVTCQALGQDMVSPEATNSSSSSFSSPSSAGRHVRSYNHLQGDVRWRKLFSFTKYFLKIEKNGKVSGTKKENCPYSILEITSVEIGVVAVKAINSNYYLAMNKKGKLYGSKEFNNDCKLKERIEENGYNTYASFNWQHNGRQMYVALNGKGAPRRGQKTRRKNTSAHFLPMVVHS
# [6] = test system: glycogen synthase kinase-3 (GSK3A per assay name; protocol says GSK3B); experiment: compounds binding glycogen synthase kinase-3 – biochemical, small-molecule microarray, 635 nm fluorescence, GSK3A, primary screen (AID 1103); settings: fluorescence 635 nm, higher = more signal; further: the record names both GSK3A and GSK3B
# [7] = biological target: Epidermal growth factor receptor (Homo sapiens) (UniProt P00533); experiment: compounds binding epidermal growth factor receptor – biochemical, small-molecule microarray, 635 nm fluorescence, primary screen (AID 1104); settings: EGFR binding, higher = more signal;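 further: score merges 667 nm emission intensity with spot signal to noise over triplicate slides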
# Chain of Epidermal growth factor receptor (Homo sapiens) (P00533 whole entry, looked up): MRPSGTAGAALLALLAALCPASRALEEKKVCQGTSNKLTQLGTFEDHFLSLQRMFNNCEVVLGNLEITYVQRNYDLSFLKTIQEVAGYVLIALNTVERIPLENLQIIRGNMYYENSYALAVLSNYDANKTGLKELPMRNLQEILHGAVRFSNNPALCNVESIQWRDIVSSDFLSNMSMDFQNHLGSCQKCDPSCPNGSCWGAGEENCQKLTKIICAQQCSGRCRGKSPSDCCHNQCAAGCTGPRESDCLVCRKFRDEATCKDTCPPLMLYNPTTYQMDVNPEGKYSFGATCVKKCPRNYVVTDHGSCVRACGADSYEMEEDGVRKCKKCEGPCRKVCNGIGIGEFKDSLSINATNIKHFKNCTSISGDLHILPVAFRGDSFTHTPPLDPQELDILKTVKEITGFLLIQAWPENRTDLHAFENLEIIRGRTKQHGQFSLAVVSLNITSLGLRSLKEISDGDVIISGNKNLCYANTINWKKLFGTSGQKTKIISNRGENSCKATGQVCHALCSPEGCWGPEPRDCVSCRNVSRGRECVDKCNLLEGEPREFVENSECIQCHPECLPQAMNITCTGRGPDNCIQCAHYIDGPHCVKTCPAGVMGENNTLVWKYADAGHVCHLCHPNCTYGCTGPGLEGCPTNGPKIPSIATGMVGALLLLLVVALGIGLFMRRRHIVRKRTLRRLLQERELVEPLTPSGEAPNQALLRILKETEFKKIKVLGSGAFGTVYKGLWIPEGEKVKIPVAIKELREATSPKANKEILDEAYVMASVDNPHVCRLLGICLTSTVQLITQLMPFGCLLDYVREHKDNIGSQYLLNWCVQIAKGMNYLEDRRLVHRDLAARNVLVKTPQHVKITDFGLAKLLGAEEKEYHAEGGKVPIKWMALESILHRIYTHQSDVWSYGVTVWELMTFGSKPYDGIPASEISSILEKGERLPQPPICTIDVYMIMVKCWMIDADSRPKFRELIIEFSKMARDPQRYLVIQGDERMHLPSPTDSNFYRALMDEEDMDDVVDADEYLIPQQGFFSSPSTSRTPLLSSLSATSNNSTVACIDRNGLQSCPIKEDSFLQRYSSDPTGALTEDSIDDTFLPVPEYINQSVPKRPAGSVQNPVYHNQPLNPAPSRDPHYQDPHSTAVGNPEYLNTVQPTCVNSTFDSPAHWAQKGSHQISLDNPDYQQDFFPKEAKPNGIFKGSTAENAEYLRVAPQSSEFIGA
# [8] = biological target: Follistatin-related protein 3 (Homo sapiens) (UniProt O95633); experiment: compounds binding follistatin-related protein 3 – biochemical, small-molecule microarray, 635 nm fluorescence, primary screen (AID 1105); settings: FSTL3 binding, higher = more signal;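 further: score merges emission near 667 nm and signal to noise per printed spot across three slides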
# Chain of Follistatin-related protein 3 (Homo sapiens) (O95633 whole entry, looked up): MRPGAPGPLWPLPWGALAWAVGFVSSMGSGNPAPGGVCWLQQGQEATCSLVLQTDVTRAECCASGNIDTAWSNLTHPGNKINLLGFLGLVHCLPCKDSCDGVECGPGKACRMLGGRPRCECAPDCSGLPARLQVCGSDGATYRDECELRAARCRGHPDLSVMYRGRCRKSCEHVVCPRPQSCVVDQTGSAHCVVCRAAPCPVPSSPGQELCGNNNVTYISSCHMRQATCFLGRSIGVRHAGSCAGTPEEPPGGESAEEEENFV
# [9] = biological target: Dickkopf-related protein 1 (Homo sapiens) (UniProt O94907); experiment: small molecules binding DKK1 protein – biochemical, small-molecule microarray, 635 nm fluorescence scan, primary screen (AID 1106); settings: higher = more signal;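 further: score merges emission near 667 nm with signal to noise over three replicate slides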
# Chain of Dickkopf-related protein 1 (Homo sapiens) (O94907 whole entry, looked up): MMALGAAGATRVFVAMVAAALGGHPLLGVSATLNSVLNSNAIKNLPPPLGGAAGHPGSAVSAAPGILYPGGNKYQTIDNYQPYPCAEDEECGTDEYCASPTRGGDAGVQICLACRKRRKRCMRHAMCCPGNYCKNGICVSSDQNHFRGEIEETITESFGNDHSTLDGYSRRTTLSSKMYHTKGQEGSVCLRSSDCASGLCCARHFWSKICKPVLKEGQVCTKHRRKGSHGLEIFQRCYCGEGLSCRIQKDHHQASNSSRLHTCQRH
# [10] = test system: Inhibin beta A chain (activin A); experiment: small molecules binding activin A – biochemical, small-molecule microarray, 635 nm fluorescence scan, primary screen (AID 1107); settings: INHBA, higher = more signal;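 further: mouse activin A protein probed at 4.33 µg/mL on printed slides; score merges bound-protein fluorescence near 667 nm with spot signal-to-noise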
SMILES,composite z-score [1],composite z-score [2],composite z-score [3],z-score [4],composite z-score [5],composite z-score [6],composite z-score [7],composite z-score [8],composite z-score [9],composite z-score [10]
NC(=O)NCC#Cc1ccc2c(c1)[C@]1(C(=O)N2)[C@H](C(=O)N2CCCCCCC2)[C@H]2C(=O)O[C@H](c3ccccc3)[C@H](c3ccccc3)N2[C@@H]1c1ccc(O)cc1,1.63,2.7,1.47,-0.15 (inactive),1.4,0.919,1.27,1.51,1.63,1.49
Cc1c(-c2ccc(-c3ccc(Cl)c(Cl)c3)o2)nc(-c2ccccc2)c2c1CO[Si]2(C(C)C)C(C)C,0.872,-0.186,0.11,2.11 (inactive),0.316,-0.449,-0.532,-0.382,-0.234,0.938
CCc1cccc(NC(=O)O[C@H]2[C@H](OC(=O)Nc3ccc4c(c3)OCO4)[C@H](OC(=O)Nc3ccc4c(c3)OCO4)[C@@H](OC)O[C@@H]2CO)c1,1.44,-0.154,0.226,-1.34 (inactive),0.699,1.32,-0.438,0.791,0.129,0.627
C=CCC(OC(C)=O)[C@@H]1[C@@H](N(Cc2cccc3ccccc23)C(=O)c2cccc3ccccc23)c2cc(OCCCO)ccc2N1C(=O)Cc1ccc2ccccc2c1 (stereo not given in full),-0.181,-0.177,0.551,0.341 (inactive),-0.0715,-0.0273,-0.117,0.246,-0.394,1.48
C=CC[C@]1(C(=O)NCCCOC)N=C(c2ccc(OCCCO)cc2)O[C@H]1c1ccccc1,1.08,0.107,1.05,-0.318 (inactive),-0.418,0.94,-1.69,-0.0778,-1.13,-0.112
CCCCNC(=O)c1ccc(C#C[Si](C)(C)C)c(OC(C)=O)c1,-0.0653,-0.31,-0.509,-0.176 (inactive),0.458,0.419,0.315,0.384,0.374,0.58
CC(C)N1CC=CC23O[C@@H]4C=CCCOC(=O)C4[C@H]2C(=O)N(CCCCCO)[C@@H]3C1=O (stereo not given in full),1.58,-0.188,0.317,-0.0254 (inactive),-0.347,-1.26,-0.575,-0.749,-1.06,0.559
COCCOC(=O)N1C(=O)[C@@]2(c3cc(C#CCC(C(=O)OC)C(=O)OC)ccc31)[C@H](c1ccc(OCCO)cc1)N1[C@H](c3ccccc3)[C@H](c3ccccc3)OC(=O)[C@H]1[C@@H]2C(=O)N1CCCCCCC1,1.27,2.5,1.21,-0.915 (inactive),0.778,1.34,1.32,1.66,1.04,1.93
CC(C)CNC(=O)[C@@H]1c2ccccc2C(=O)N(Cc2ccccc2Cl)[C@H]1c1ccc(CO)cc1,1.29,0.495,0.959,0.587 (inactive),-0.765,0.729,-0.519,-0.644,-1.17,-0.114
COCCOC(=O)N1C(=O)[C@@]2(c3cc(C#CCCO)ccc31)[C@H](C(=O)N1CCN(c3ncccn3)CC1)[C@H]1C(=O)O[C@H](c3ccccc3)[C@H](c3ccccc3)N1[C@@H]2c1ccc(O)cc1,1.3,-0.499,-0.345,0.894 (inactive),1.16,1.01,0.368,0.698,-0.0017,-0.242
COc1ccc(NN2C(C(O)c3ccc(OC)cc3)C=CC3C(=O)N(C4CCCCC4)C(=O)C32)cc1 (stereo not given),0.797,0.702,0.501,-0.316 (inactive),0.608,1.14,0.556,1.04,-0.101,1.2
CC(=O)c1ccc(C(O)C2C=CC3C(=O)NC(=O)C3N2Nc2ccc(Cl)cc2Cl)cc1 (stereo not given),0.366,0.947,1.02,0.58 (inactive),0.554,-0.454,0.0262,0.141,-0.291,1.03
COCCOC(=O)N1C(=O)[C@@]2(c3ccccc31)[C@H](c1ccc(OCCO)cc1)N1[C@H](c3ccccc3)[C@H](c3ccccc3)OC(=O)[C@H]1[C@@H]2C(=O)N1CCN(c2ncccn2)CC1,1.22,0.639,0.539,-0.483 (inactive),1.42,1.34,0.791,1.44,1.09,0.943
CO[C@H]1O[C@H](CO)[C@@H](OC(=O)Nc2ccc(C(F)(F)F)cc2)[C@H](OC(=O)Nc2ccccc2-c2ccccc2)[C@H]1OC(=O)Nc1ccccc1-c1ccccc1,1.29,0.13,0.411,-1.03 (inactive),1.52,1.35,0.223,1.15,0.162,0.436
CCOC(=O)C1=C(C(=O)OCC)N(S(=O)(=O)CC[Si](C)(C)C)[C@H](c2ccccc2)CC1,0.461,0.879,0.845,0.37 (inactive),0.8,1,0.313,0.971,-0.111,0.955
C=CCNC(=O)[C@@H]1[C@H]2C(=O)O[C@H](c3ccccc3)[C@H](c3ccccc3)N2[C@H](c2ccccc2OCCO)[C@@]12C(=O)N(C(=O)OCCOC)c1ccc(C#CCCO)cc12,1.05,-0.274,0.272,-0.821 (inactive),1.35,1.23,0.266,0.904,0.312,0.241
C=CC[C@]1(C(=O)OC)N=C(c2ccc(OCCCO)cc2)O[C@H]1c1ccccc1N=[N+]=[N-],1.54,1.21,0.865,-1.4 (inactive),1.25,1.31,1.19,1.37,1.26,0.826
COC(=O)[C@@]1(Cc2ccc(OC)cc2)[C@@H]2[C@@H](CC(=O)[C@H]2CC(=O)C(=O)N2CCCC2)CN1C(=O)c1ccccc1,1.66,2.76,1.21,-2.69 (inactive),1.44,1.07,0.725,0.868,0.823,0.846
C=CCN1C(=O)[C@]2(O[C@H](CCO)[C@@H]([Si](C)(C)c3ccc(OC)cc3)[C@@H]2C)c2ccccc21,0.504,-0.141,0.837,-3.11 (inactive),-0.876,-0.73,-0.66,-0.608,-1.27,0.456
O=C1NC(=O)C2C1C=CC(C(O)c1ccc(F)cc1)N2Nc1ccccn1 (stereo not given),1.06,-0.118,0.243,1.23 (inactive),0.138,-0.371,0.255,-0.0918,0.297,0.877
COC(=O)Cn1c(C(=O)N(C)C)cc2c1C[C@H]1CN(C(=O)c3ccccc3)[C@@](Cc3ccc(OC)cc3)(C(=O)OC)[C@@H]21,1.39,0.311,0.635,-4.19 (inactive),1.13,-0.196,0.0287,0.36,-0.165,0.421
COc1ccc([Si](C)(C)[C@@H]2[C@@H](CC(=O)N(CCO)Cc3ccccc3)O[C@]3(C(=O)N(Cc4ccc(N5CCC5=O)cc4)c4ccccc43)[C@H]2C)cc1,1.41,-0.26,0.618,-1.9 (inactive),0.0525,-0.808,0.359,0.953,0.919,0.0242
C=C(COC)C(=O)CC[C@@H](OC(C)=O)c1ccc(OCCO)cc1,1.09,0.237,0.523,2 (inactive),0.977,0.186,-0.484,0.278,-0.0393,1.42
COc1ccc(CC[C@H](O)c2cccc(OCC(=O)OC(C)(C)C)c2)cc1,1.16,0.15,-0.0667,1.3 (inactive),0.883,1.06,0.344,1.09,0.688,-0.0035
CCCCC=C[C@@H](NC(=O)c1ccc(C(F)(F)F)cc1)c1ccccc1,-0.101,0.256,0.905,-4.33 (inactive),-1.13,-1.03,-1.28,-1.01,-1.37,1.37
O=c1cccc(-c2ccccc2C(F)(F)F)o1,-0.722,1.15,0.567,0.756 (inactive),-0.382,-0.363,-0.955,-0.722,-0.469,1.11
CCCC[C@@H]1C[C@H]1[C@@H](NC(=O)c1ccc(C(F)(F)F)cc1)c1ccc(C(=O)OC)cc1,0.234,0.172,0.158,-1.22 (inactive),0.743,0.352,0.6,1.09,0.583,1.32
CCOC(=O)C1=CC[C@@H](c2ccccc2)N(S(=O)(=O)C[Si](C)(C)C)[C@H]1c1ccccc1,1.09,0.319,-0.0475,-1.02 (inactive),0.78,0.651,0.461,1.37,0.405,0.193
C=CCOC(=O)[C@H]1[C@@H]2C(=O)O[C@@H](c3ccccc3)[C@@H](c3ccccc3)N2[C@@H](c2ccc(OCCOC(=O)[C@@H]3C[C@@H]4C(=O)N[C@@H](Cc5ccccc5)C(=O)N4[C@@H]3c3ccc(O)cc3)cc2)[C@]12C(=O)Nc1ccccc12,1.34,-0.271,-0.25,0.878 (inactive),1.18,1.29,0.328,0.953,0.973,-0.0812
CN(C)CCCC[C@@H]1NC(=O)[C@@H]2C[C@H](C(=O)NCc3ccc(F)cc3)[C@H](c3ccc(O)cc3)N2C1=O,1.56,-0.126,-0.0292,0.104 (inactive),1.47,0.941,0.176,0.0719,0.2,-1.43
